Sampled rows, rich in hits. Any-hit rate of the full collection: about 19%.
HT1080 IDH1KD tx: kills HT-1080 cells with IDH1 knockdown; 360,000 tested, 2% active; HT-1080 IDH1 knockdown viability, ATP luminescence, 48 h; Potency, µM (doses to about 46.1 µM), actives largely listed as cytotoxic; AID 686971
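After a 2 h attachment period, IDH1KD HT-1080 cells took pin-transferred compound for 48 h at 37 °C; ATP-based luminescence after 10 min room-temperature reagent incubation reported viability.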
HT1080NT lethal: kills 2HG-producing HT-1080-NT fibrosarcoma cells. Potency, µM (titrated, usually from 46.1 µM), hits mostly cytotoxic. 360,000 tested, 1.6% active. AID 686970. HT-1080-NT fibrosarcoma viability, CellTiter-Glo ATP luminescence, 48 h;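 also: NT is the 2HG producing partner of a matched IDH1 knockdown line; nearly all actives have a fitted effect of over 55% in size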
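Read-out is CellTiter-Glo luminescence after 10 minutes at room temperature, following 48 hours' compound treatment of HT-1080-NT cells (750 cells/well, RPMI, 5% FBS, 37 degrees C).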
KB-V1 cytotox: KB-V1 MDR subline cytotoxicity; KB-V1 MDR cells viability, CellTiter-Glo, 72 h; 400,000 tested, 3.4% active; AID 1347076; Potency, µM (doses to about 46.1 µM), usual class: cytotoxic; also: nearly all actives have a fitted effect of over 60% in size
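KB-V1 MDR subline cells in DMEM (phenol-red free, 10% FBS) exposed to compounds in qHTS concentration series for 72 h at 37 degrees C. Viability read by CellTiter-Glo luminescence; concentration-effect curves fitted after normalization and correction.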
KB-3-1 tox: KB-3-1 parental cell cytotoxicity; KB-3-1 viability, CellTiter-Glo ATP luminescence, 72 h; Potency, µM (series often up to 46.1 µM), actives largely listed as cytotoxic; 400,000 tested, 1.4% active; AID 1347075; also: nearly all actives have a fitted effect of over 60% in size
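Viability of parental KB-3-1 cells, measured by CellTiter-Glo luminescence, followed a 72 h incubation at 37 °C with pinned compounds in phenol-red-free DMEM containing 10% FBS.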
TDP1 cell noCPT: qHTS for Inhibitors of human tyrosyl-DNA phosphodiesterase 1 (TDP1): qHTS in cells in absence of CPT | Potency, µM (top dose mostly 46.2 µM), most hits filed as inhibitors | 420,000 tested, 15% active | DT40 Tdp1-/- hTDP1 cells, no CPT, ATP luminescence, 48 h; also: nearly all actives have a fitted effect of over 55% in size
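Stably hTDP1-transfected Tdp1-null chicken DT40 cells were treated with library compounds minus camptothecin and grown for at least 48 hr at 37 °C, after which cellular ATP was quantified by luminescence.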
TDP1 cell CPT: DT40-hTDP1 cell growth loss with CPT; chicken DT40 Tdp1-/-;hTDP1 cells + 20 nM CPT, ATP luminescence, 48 h; Potency, µM (top dose mostly 46.2 µM), hits mostly inhibitors; 420,000 tested, 12% active; also: nearly all actives have a fitted effect of over 55% in size
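Chicken DT40 Tdp1-/- cells complemented with human TDP1, 400 cells/well, exposed to compounds plus 20 nM camptothecin for at least 48 h at 37 C; viability read as ATP content by CellTiter-Glo luminescence.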
A number is an active result. Calls follow the shape of the dose curve; as a rule, active = well fitted curve in the direction sought with a large enough effect; inconclusive = small, poorly fitted or top-dose-only effect, or another doubt; inactive = no such curve, though single readings can be large; an effect the other way counts as inactive or inconclusive.

How did O=C(CN1C(=O)C2CC=CCC2C1=O)NC1=NCCS1 (configuration not stated) do in these assays?
HT1080 IDH1KD tx: inactive; HT1080NT lethal: inactive; KB-V1 cytotox: inactive; KB-3-1 tox: inactive; TDP1 cell noCPT: inactive; TDP1 cell CPT: inactive

How did CC(=O)Nc1ccc2c(c1)c1ccccc1n2C(C)=O do in these assays?
HT1080 IDH1KD tx: inactive; HT1080NT lethal: inactive; KB-V1 cytotox: inactive; KB-3-1 tox: inactive; TDP1 cell noCPT: inconclusive; TDP1 cell CPT: inconclusive

How did CCCn1c(C2CC(=O)N(c3cc(OC)ccc3OC)C2)nc2ccccc21 (configuration not stated) do in these assays?
HT1080 IDH1KD tx: inactive; HT1080NT lethal: inactive; KB-V1 cytotox: inactive; KB-3-1 tox: inactive; TDP1 cell noCPT: inconclusive; TDP1 cell CPT: 21µM

How did COc1cc(OC)cc(C(=O)NCC(=O)OCC(=O)C(C)(C)C)c1 do in these assays?
HT1080 IDH1KD tx: inactive; HT1080NT lethal: inactive; KB-V1 cytotox: inactive; KB-3-1 tox: inactive; TDP1 cell noCPT: inactive; TDP1 cell CPT: inactive

What do the screens show for `COc1ccc(NC(=O)c2ccc3c(c2)c(C)c(C)n3Cc2ccc(F)cc2)c(OC)c1`?
KB-V1 cytotox: inactive; KB-3-1 tox: inactive; TDP1 cell noCPT: 21µM; TDP1 cell CPT: 18µM

Results for CCN(Cc1ccc(NC(C)=O)cc1)CC1CCCN(CCc2cccc(OC)c2)C1 (configuration not stated) ?
HT1080 IDH1KD tx: inactive; HT1080NT lethal: inactive; KB-V1 cytotox: inactive; KB-3-1 tox: inactive; TDP1 cell noCPT: 21µM; TDP1 cell CPT: inconclusive

What do the screens show for `O=C(NCc1ccc2c(c1)OCO2)NC12CC3CC(CC(C3)C1)C2`?
HT1080 IDH1KD tx: inactive; HT1080NT lethal: inactive; KB-V1 cytotox: inactive; KB-3-1 tox: inactive; TDP1 cell noCPT: 18µM; TDP1 cell CPT: 21µM

How did O=C(Nc1ccccc1Br)C1CCCN(S(=O)(=O)c2cccc3nsnc23)C1 (configuration not stated) do in these assays?
KB-V1 cytotox: inactive; KB-3-1 tox: inactive; TDP1 cell noCPT: inconclusive; TDP1 cell CPT: inconclusive

What do the screens show for `COC[C@H]1CCCN1c1ccc2c(c1)O[C@@H](COCc1ccccc1)CN([C@H](C)c1ccccc1)S2(=O)=O`?
HT1080 IDH1KD tx: inactive; HT1080NT lethal: inactive; KB-V1 cytotox: inactive; KB-3-1 tox: inactive; TDP1 cell noCPT: 13µM; TDP1 cell CPT: 9.2µM

What do the screens show for `Cc1ccccc1NC(=S)N(CCN1CCCCC1)Cc1ccco1`?
HT1080 IDH1KD tx: inactive; HT1080NT lethal: inactive; KB-V1 cytotox: inactive; KB-3-1 tox: inactive; TDP1 cell noCPT: inconclusive; TDP1 cell CPT: inactive

What do the screens show for `CCOc1ccc(-c2nn3c(-c4ccccc4)nnc3s2)cc1`?
HT1080 IDH1KD tx: inactive; HT1080NT lethal: inactive; KB-V1 cytotox: inactive; KB-3-1 tox: inactive; TDP1 cell noCPT: inconclusive; TDP1 cell CPT: inconclusive

What do the screens show for `O=C(CSc1nnc(-c2ccccn2)n1Cc1ccco1)c1ccccc1`?
HT1080 IDH1KD tx: inactive; HT1080NT lethal: inactive; KB-V1 cytotox: inconclusive; KB-3-1 tox: inactive; TDP1 cell noCPT: inconclusive; TDP1 cell CPT: inconclusive

What do the screens show for `CCOc1c(Cl)cc(CNc2ccc3[nH]c(=O)[nH]c3c2)cc1OC`?
KB-V1 cytotox: inactive; KB-3-1 tox: inactive; TDP1 cell noCPT: inconclusive; TDP1 cell CPT: 23µM

How did Cc1ccsc1C(=O)N(c1nc2ccccc2s1)c1c(C)cccc1C do in these assays?
HT1080 IDH1KD tx: inactive; HT1080NT lethal: inactive; KB-V1 cytotox: inconclusive; KB-3-1 tox: inconclusive; TDP1 cell noCPT: 23µM; TDP1 cell CPT: inconclusive

What do the screens show for `COC(=O)c1ccc2nc(-c3ccco3)c(Cc3ccc(C)cc3)n2c1`?
HT1080 IDH1KD tx: inconclusive; HT1080NT lethal: inconclusive; KB-V1 cytotox: inactive; KB-3-1 tox: inactive; TDP1 cell noCPT: inconclusive; TDP1 cell CPT: inactive

Results for CCCCCCC[n+]1ccc(C)c2ccccc21 ?
KB-V1 cytotox: inactive; KB-3-1 tox: 0.58µM; TDP1 cell noCPT: 0.45µM; TDP1 cell CPT: 0.45µM

Results for S=c1[nH]nc(-c2ccccc2)n1/N=C/C=C/c1ccco1 ?
HT1080 IDH1KD tx: inactive; HT1080NT lethal: inactive; KB-V1 cytotox: inactive; KB-3-1 tox: inactive; TDP1 cell noCPT: inconclusive; TDP1 cell CPT: inconclusive

How did COc1c2c(cc3oc(CO[C@@H]4O[C@H](CO)[C@@H](O)[C@H](O)[C@H]4O)cc(=O)c13)O[C@H](C(C)(C)O)C2 do in these assays?
HT1080 IDH1KD tx: inactive; HT1080NT lethal: inactive; KB-V1 cytotox: inactive; KB-3-1 tox: inactive; TDP1 cell noCPT: inactive; TDP1 cell CPT: inactive

Results for CN(C)c1cc2c(cc1NC(=O)c1ccc(F)cc1)n(C)c(=O)n2C ?
TDP1 cell noCPT: 23µM; TDP1 cell CPT: inconclusive

How did COc1ccc(CCNC(=O)C2CCCN(c3nc4c(C)cc(C)cc4s3)C2)cc1OC (configuration not stated) do in these assays?
KB-V1 cytotox: inactive; KB-3-1 tox: inactive; TDP1 cell noCPT: 13µM; TDP1 cell CPT: 20.6µM

Results for CCc1cccc(C)c1NC(=O)CSc1nnc(C)o1 ?
HT1080 IDH1KD tx: inactive; HT1080NT lethal: inactive; KB-V1 cytotox: inactive; KB-3-1 tox: inactive; TDP1 cell noCPT: inactive; TDP1 cell CPT: inactive

What do the screens show for `CCOC(=O)C(C)Oc1ccc(=O)n(-c2ccccc2)n1` (configuration not stated)?
HT1080 IDH1KD tx: inactive; HT1080NT lethal: inactive; KB-V1 cytotox: inactive; KB-3-1 tox: inactive; TDP1 cell noCPT: inactive; TDP1 cell CPT: inactive

Screening data deposited in PubChem by National Center for Advancing Translational Sciences (NCATS).
